High-throughput results as filed in PubChem BioAssay.
AmpC inh detg: AmpC beta-lactamase inhibition with detergent present; AmpC hydrolysis of nitrocefin, absorbance 480 nm, 0.01% Triton; Potency, µM (titrated, usually from 114 µM), for inactives: at the top dose activity change, negative = inhibition, hits mostly inhibitors; hit rate 0.041% among 370,000; AID 485294;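 also: 0% = no-compound wells and -100% = no-enzyme wells; nearly all actives have a fitted effect of over 25% in size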
Target sequence (P00811 whole entry, looked up): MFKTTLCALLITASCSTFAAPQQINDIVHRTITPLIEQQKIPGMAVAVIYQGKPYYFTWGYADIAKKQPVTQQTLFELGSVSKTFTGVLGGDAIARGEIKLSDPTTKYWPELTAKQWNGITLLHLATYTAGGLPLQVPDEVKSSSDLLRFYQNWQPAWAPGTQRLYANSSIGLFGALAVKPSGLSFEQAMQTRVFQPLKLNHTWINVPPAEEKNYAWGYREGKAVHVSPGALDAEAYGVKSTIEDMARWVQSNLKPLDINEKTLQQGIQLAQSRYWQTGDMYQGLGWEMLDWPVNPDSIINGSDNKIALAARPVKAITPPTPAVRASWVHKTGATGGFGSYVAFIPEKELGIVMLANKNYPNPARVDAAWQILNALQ
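20 mM phosphate pH 7.0 + 0.01% (detergent screen) or 0.0001% Triton X-100; 5.3 nM AmpC reagent; cpd preinc 15 min RT; nitrocefin (800 uM stock) to start; A480 q20 s × 4 min; Activity was normalised to no-enzyme and no-compound control wells.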
AmpC no deterg: inhibitors of E. coli AmpC beta-lactamase without detergent; P00811; AmpC nitrocefin hydrolysis, absorbance 480 nm, 0.0001% Triton; Potency, µM (titrated, usually from 57.1 µM), without a hit: top-dose activity change, negative = inhibition, most hits filed as inhibitors; hit rate 0.52% among 330,000; AID 485341;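 also: plate controls were no compound for no effect and no enzyme for full effect; nearly all actives have a fitted effect of over 20% in size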
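AmpC (5.3 nM in the dispensed reagent) in 20 mM phosphate pH 7.0 with 0.01% (detergent screen) or 0.0001% Triton X-100 was preincubated with compounds for 15 min at room temperature. Nitrocefin was then added from an 800 uM solution, and hydrolysis was followed at 480 nm.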
Sm TGR block: blocks Schistosoma mansoni thioredoxin glutathione reductase. Q962Y6. purified TGR, DTNB reduction, TNB absorbance 405 nm. Potency, µM (titrated, usually from 114 µM), for inactives: at the top dose activity change, negative = inhibition, actives largely listed as inhibitors. hit rate 3% among 360,000; also: nearly all actives have a fitted effect of over 60% in size
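TGR 20 nM + NADPH 100 uM (dispensed conc.), cpd preinc 15 min RT; start with NADPH (500 uM addition) then DTNB (15 mM addition). Kinetic TNB absorbance, 405 nm filter. Four-parameter Hill fit across titration.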
* hit, by the source's call; ? = inconclusive; . = not tested or not shown; [ ] = another dose, or the depositor's remark. In the library only some 3.3% were active in any assay of this set; here they are far more common. Calls follow the shape of the dose curve; as a rule, active = well fitted curve in the direction sought with a large enough effect; inconclusive = small, poorly fitted or top-dose-only effect, or another doubt; inactive = no such curve, though single readings can be large; an effect the other way counts as inactive or inconclusive. Unless noted, % is scaled to controls: 0 for no effect and ±100 for the full control effect; potency is read from the fitted curve at half-maximal effect.

SMILES	AmpC inh detg	AmpC no deterg	Sm TGR block
O=C(COC(=O)c1ccccc1NS(=O)(=O)c1ccc(Cl)cc1)NCc1ccccc1	-18%	-1%	0%
Cc1ccc(/C=N/NC(=O)NC2CCCCC2)o1	-1%	-12%[11.4 µM]	-9%
c1ccc(-n2c(SCc3nc(-c4cccs4)no3)nnc2-c2ccco2)cc1	-11%	-6%	45µM*
COc1ccccc1C(=O)NC(=O)CSc1ccc(C)c(C)c1	.	-4%	.
CC1CCc2c(sc(NC(=O)Cc3ccccc3)c2C(=O)Nc2ccc(Cl)cc2)C1 (stereo not given)	11%	.	-12%
Cn1c(C(=O)OC(C(=O)NCC2CCCO2)c2cccnc2)cc2sccc21 (stereo not given)	0%	62%	12%
CC(=O)N1CCN(S(=O)(=O)c2cccc(C(=O)NNC(=O)COc3ccc(Cl)cc3C)c2)CC1	?	46%	1%
COc1ccc(O)c(-c2c(-c3ccc(Cl)cc3)n[nH]c2C)c1	-2%	0%	50µM*
NC(=O)c1c(NC(=O)COC(=O)c2ccc(S(=O)(=O)Nc3ccccc3)cc2)sc2c1CCCC2	-10%	?	1%
O=C(NN=Cc1ccc(OC(F)F)cc1)c1ccc(NS(=O)(=O)c2cccs2)cc1	.	-42%	.
COc1ccc(C2c3c(oc4cc(C)cc(C)c4c3=O)C(=O)N2Cc2ccco2)cc1OC (stereo not given)	11%	.	4%
CCN(Cc1ccccc1)C(=O)CS(=O)(=O)c1ccccc1	-3%	42%	4%
CC(C)N(Cc1ccccc1)C(=O)COC(=O)C1CCN(S(=O)(=O)c2ccc3c(c2)OCCO3)CC1	3%	?	5%
COc1ccc(S(=O)(=O)N2CCC(C(=O)NCCC(=O)Nc3ccc(Cl)cc3)CC2)cc1	9%	79%	8%
Cc1ccc(C(=O)N[C@@H](C)CN2C3=NC[C@@H](Cc4ccccc4)N3C[C@H]2Cc2ccc(O)cc2)cc1Br	6%	-1%	50µM*
COCCNC(=O)CSc1nnc(-c2ccccc2F)n1Cc1ccccc1	-14%	268%	3%
Cc1ccc(C2(C)NC(=O)N(CC(=O)c3ccc(Cl)s3)C2=O)cc1 (stereo not given)	-9%	28µM*	-7%
CCN1Cc2c(/C=C/c3ccccc3)nc3ccc(OC)cc3c2N(c2cccc(Cl)c2)C1	3%	5%	40µM*
Cc1ccc(C(=O)NC(=S)NCc2cccnc2)cc1C	4%	-25%	50µM*
O=C(NCC1(c2ccccc2)CCCC1)c1ccccc1	-18%	-20%	4%
Cc1ccccc1N(C(=O)c1snc(C(N)=O)c1N)C(C(=O)NC1CCCC1)c1ccco1 (stereo not given)	-12%	-17%	-19%
CCCOc1ccc(N2C(=O)CC(N(CCc3ccc(OC)c(OC)c3)C(=O)c3ccccc3)C2=O)cc1 (stereo not given)	-1%	134%	6%
O=C(Nc1ccc2nc(-c3ccco3)[nH]c2c1)c1ccco1	-8%	-23%	-35%
COc1ccccc1N1CCN(Cc2cc(=O)n3ccsc3n2)CC1	-5%	-23%	-1%
COc1ccc(CNCCCC(=O)Nc2c(Cl)ccc(C)c2Cl)cc1OC	1%	-9%	0%
SMILES	AmpC inh detg	AmpC no deterg	Sm TGR block
c1csc(C2C3=C(Nc4ncnn42)c2ccccc2OC3)c1 (stereo not given)	?	-30%	45µM*
CCOC(=O)c1cc(S(=O)(=O)Nc2cc(C)c(Cl)cc2OC)[nH]n1	24%	.	-3%
COCCCN(C(=O)CCSc1ccc(F)cc1)c1c(N)n(Cc2ccccc2)c(=O)[nH]c1=O	?	5%	-4%
Cc1cc(C)c(C(=O)Nc2ccc(C)c(C)c2)c(CC(C)(C)C(=O)O)c1	-6%	-15%	-2%
COc1ccc(C2CC(=O)N3CN(Cc4ccco4)CSC3=C2C#N)cc1 (stereo not given)	-7%	-34%	40µM*
Cc1ccc(C)c(C(=O)Cn2ncc(Cl)c(Cl)c2=O)c1	-9%	-38%	50µM*
COc1cnn(-c2ccc(F)cc2)c(=O)c1Br	0%	12%	2%
COc1ccccc1NC(=O)N(Cc1ccco1)Cc1cc2cccc(C)c2[nH]c1=O	-5%	-7%	-8%
COC(=O)c1cc(C(=O)OC)cc(N2C(=O)CC(NNC(=O)c3ccccc3Cl)C2=O)c1 (stereo not given)	5%	-3%	-1%
COc1ccccc1OCC(=O)NCc1ccco1	-5%	-16%	-20%
CCOC(=O)NC1(NCC(C)C)Oc2ccccc2O1	-10%	-25%	22µM*
Cc1ccc(C(=O)C[n+]2cc(Br)cc(Br)c2)cc1[N+](=O)[O-]	-8%	-6%	32µM*
COC(=O)c1ccc(C2C(C(=O)c3cc4ccccc4o3)=C(O)C(=O)N2CCCN(C)C)cc1 (stereo not given)	-15%	-2%	11µM*
Cc1c(C(=O)N2CCCC2)c(S(=O)(=O)Nc2cccc(Br)c2)c(C)n1C	-6%	55%	-12%
C=CCn1c(=NC(=O)C2CC2)sc2cc(NC(C)=O)ccc21	-5%	5%	0%
CCc1nc2sc3c(c2c(=O)n1NC(=O)CCl)CCCC3	1%	-13%	45µM*
CCN(CC)S(=O)(=O)c1ccc(C(=O)Nc2ccc3c(c2)OCO3)cc1	3%	-39%	-7%
COC(=O)c1ccc(CNC(=O)COC(=O)C23CC4CC(CC(C4)C2)C3)cc1	-8%	-6%	-17%
C=C1C(=O)O[C@H]2C[C@]3(C)C([C@@H](OC(=O)/C(C)=C/C)[C@H]12)[C@](C)(O)CC[C@H]3O (stereo not given in full)	-14%	-1%	14µM*
O=C1CCCCc2sc(Br)c([N+](=O)[O-])c2N1	1%	-9%	0.79µM*
COc1cc(-c2cccs2)cc(=O)c2c(C)oc(C)c12	1%	-26%	40µM*
Cc1ccc(NC(=O)COC(=O)C(NS(=O)(=O)c2ccc(Cl)cc2)C(C)O)cc1C (stereo not given)	0%	80%	45µM*
Cc1oc(-c2ccc3c(c2)OCCO3)cc1C(=O)NC(Cc1ccccc1)C(=O)O (stereo not given)	-1%	-5%	35µM*
COc1ccc(CCn2c(-c3ccc(OC)cc3)nc3c(c(=O)c4ccccc4n3C)c2=O)cc1	1%	-17%	-3%
CCN(C(=O)COC(=O)c1cc(S(=O)(=O)N2CCOCC2)ccc1F)C1CCS(=O)(=O)C1 (stereo not given)	-21%	-15%	0%
SMILES	AmpC inh detg	AmpC no deterg	Sm TGR block
O=C(OCCCOC(=O)c1ccc(O)cc1)c1ccc(O)cc1	-5%	-44%	-3%
Cc1ccc(Cn2c(N3CCN(C)CC3)nc3c2c(=O)[nH]c(=O)n3C)cc1	2%	0%	3%
COCCNC(=S)N(CCc1c(C)[nH]c2ccccc12)Cc1ccco1	-9%	26%	-15%
O=C(O)CCc1ccc(-c2ccc(F)cc2)n1CC(=O)O	2%	-22%	?
C#CCOCCOCCOCCNc1nc(N2CCN(C(=O)CCCCCCCCCCNC(=O)[C@H](CCCCN)n3cc(C)nn3)CC2)nc(N2CCN(C(=O)CCCCCCCCCCNC(=O)[C@@H]([C@H](C)CC)n3cc(CCCCCN)nn3)CC2)n1	-13%	194%	25µM*
CC(C)Cc1nc2sc3c(SCC(N)=O)ncnc3c2c2c1CCC2	7%	-8%	-1%
Cc1ccc(N2C(N)=C(C#N)C(c3ccsc3)C3=C2CC(C)(C)CC3=O)cc1 (stereo not given)	-4%	-17%	-14%
O=C(CN(Cc1ccc(Br)cc1)S(=O)(=O)c1ccccc1)NCc1cccnc1	2%	71%	16%
COc1ccc(-c2csc(NC(=O)C3CC(=O)N(Cc4ccco4)C3)n2)cc1 (stereo not given)	-15%	-3%	35µM*
Cc1cccc(CC2CC(=O)N(c3ncccn3)C2=O)c1 (stereo not given)	?	1%	-2%
COc1ccc(NC(=S)NCCCCCC(=O)C[N+](=O)[O-])cc1	7%	-17%	20µM*
O=C(C[n+]1cc(Br)cc2ccccc21)c1ccc(Br)cc1	-9%	-38%	-13%
